Bioassay records: PubChem BioAssay, National Center for Advancing Translational Sciences (NCATS)
The list is not random: actives were taken first. Their share in the collection is about 11%.
HPGD block – blocks human HPGD enzyme activity; P15428; purified HPGD, NADH fluorescence kinetic, PGE2 substrate; Potency, µM, for inactives: top-dose activity change, negative = inhibition, hits mostly inhibitors; hit rate 4.3% among 150,000; also: potency is read from the fitted curve at half-maximal effect
Target sequence (P15428 whole entry, looked up): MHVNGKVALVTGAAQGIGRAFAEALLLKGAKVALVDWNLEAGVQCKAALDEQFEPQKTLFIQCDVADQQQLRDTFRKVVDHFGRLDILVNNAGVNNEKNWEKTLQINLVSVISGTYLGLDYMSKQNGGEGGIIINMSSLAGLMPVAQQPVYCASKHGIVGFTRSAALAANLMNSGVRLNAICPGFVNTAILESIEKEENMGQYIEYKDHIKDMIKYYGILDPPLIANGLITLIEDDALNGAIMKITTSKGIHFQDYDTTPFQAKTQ
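20 nM HPGD preincubated 15 min at room temperature with compound in 50 mM Tris-HCl pH 8, 0.01% Tween 20. Started with 1 mM NAD+ and 30 uM prostaglandin E2; NADH fluorescence (360/450 nm) read 5 times over 30-s intervals, last minus first.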
ALDH1A1 inh – blocks purified human ALDH1A1 activity | Purified ALDH1A1, NADH fluorescence, propionaldehyde substrate | AID 1030 | Potency, µM (series often up to 75.3 µM), inactives show at the top dose activity, negative = inhibition, usual class: inhibitors | hit rate 7.3% among 220,000;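 also: potency is read from the fitted curve at half-maximal effect; plate controls were no enzyme wells and a reference inhibitor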
PNC inhibitor – blocks assembly of the perinucleolar compartment; PC3M PTB-GFP, PNC prevalence imaging, 16 h; hits give low values; activity change (PNC), negative = inhibition, % at 10 µM; hit rate 3.1% among 140,000; AID 2417;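 active = readout at or below -70, meaning at least 70% loss of cells showing the perinucleolar compartment, a nuclear body marking cancer cells; inconclusive = readout between -30 and a set limit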;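 also: plate controls were DMSO wells for no effect and camptothecin positive control wells for full effect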
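Read-out is percentage of cells bearing a perinucleolar compartment, from automated 20x imaging of fixed, Hoechst-stained PC3M PTB-GFP cells. Cells were seeded 4 h, then exposed 16 h to compound (23 nl of library stock) in duplicate plates.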
Numbers without * were called inactive; [ ] = dose if it differs, or a comment. Unless noted, calls follow the shape of the dose curve; as a rule, active = well fitted inhibition curve with a large enough effect (not every such curve was filed as active); inconclusive = small, poorly fitted or top-dose-only effect, or another doubt; inactive = no such curve, though single readings can be large or run the other way. Unless noted, % is scaled to controls: 0 for no effect and ±100 for the full control effect.

How did CCOC(=O)C1C(=O)CC(C)(O)C(C(=O)OCC)C1c1ccc(OC)cc1 (centres undefined) do in these assays?
HPGD block: -6.9%; ALDH1A1 inh: 5.6%; PNC inhibitor: inconclusive

How did COc1ccc(NC(=O)c2c(Nc3ccccc3)sc(C(=O)c3ccc(F)cc3)c2N)cc1 do in these assays?
HPGD block: inconclusive; ALDH1A1 inh: -2.8%; PNC inhibitor: inconclusive

What do the screens show for `CCNc1ncc2nc(-c3cc(F)cc(F)c3)c(=O)n(Cc3ccc(F)cc3)c2n1`?
ALDH1A1 inh: -14.2%

What do the screens show for `CSc1ncc(CO)n1Cc1ccccc1`?
ALDH1A1 inh: 10.5%

How did COc1ccc(CC(=O)Nc2nc(-c3cccnc3)cs2)cc1 do in these assays?
HPGD block: -13.9%; ALDH1A1 inh: -8.2%; PNC inhibitor: inconclusive

What do the screens show for `CC(C)CNc1nc(SCC(=O)Nc2ccccc2)nc(N2CCOCC2)n1`?
ALDH1A1 inh: 11.6%

How did CCC/C=C(\CCC)C(NC(=O)C(C)(C)C)c1ccc(C(=O)OC)cc1 (centres undefined) do in these assays?
HPGD block: -18.6%; ALDH1A1 inh: -5.6%

How did COc1ccc(OCC(=O)Nc2ccccc2Cl)cc1 do in these assays?
ALDH1A1 inh: -7.9%

Results for COc1ccccc1N1CCN(C(=O)/C=C/c2cccc([N+](=O)[O-])c2)CC1 ?
ALDH1A1 inh: 14.1µM*

What do the screens show for `O=C(c1cccc([N+](=O)[O-])c1)c1ccc2c(c1)C(=O)N(c1c[nH]c(=O)[nH]c1=O)C2=O`?
ALDH1A1 inh: -7.1%

Results for Cc1nn(CC(O)c2ccccc2)c(C)c1Br (centres undefined) ?
HPGD block: -2.9%; ALDH1A1 inh: 17.8µM*; PNC inhibitor: 31.2

Results for CCOC(=O)C1(Cc2ccccc2Cl)CCN(Cc2csc(C(C)=O)c2)CC1 ?
ALDH1A1 inh: -9.5%

How did CC1CC(C)CN(C(=O)COC(=O)CCc2nc3ccccc3c(=O)[nH]2)C1 (centres undefined) do in these assays?
HPGD block: -9.0%; ALDH1A1 inh: 3.55µM*; PNC inhibitor: -4.4

What do the screens show for `Cc1ccsc1/C=C1\SC(=S)N(CC2CCCO2)C1=O` (centres undefined)?
ALDH1A1 inh: 1µM*

How did O=CN1CCc2scc[n+]2-c2ccccc21 do in these assays?
HPGD block: -10.9%; ALDH1A1 inh: 14.1µM*; PNC inhibitor: -13.9

How did Cn1c(=O)cc(OCCCC(=O)NC2CCCC2)c2ccccc21 do in these assays?
HPGD block: 14.1µM*; ALDH1A1 inh: 2.8%; PNC inhibitor: -13.3

What do the screens show for `CCCCc1ccc(NC(=O)C(=O)NCCN2CCN(Cc3ccc([N+](=O)[O-])cc3)CC2)cc1`?
ALDH1A1 inh: -1.3%

How did COc1ccc(CCNC(=O)CO/N=C/c2cc3c(cc2Br)OCO3)cc1OC do in these assays?
ALDH1A1 inh: 3.9%

How did Cc1cccc(-n2nnc3c(=O)n(Cc4ccccn4)cnc32)c1 do in these assays?
ALDH1A1 inh: 0.4%

How did COc1ccc(C(=O)NNC(=O)Cc2ccc([N+](=O)[O-])cc2)cc1 do in these assays?
HPGD block: -8.4%; ALDH1A1 inh: inconclusive; PNC inhibitor: -1.5

What do the screens show for `C=C(C(=O)OCC)C(=O)c1ccccc1`?
HPGD block: -7.8%; ALDH1A1 inh: 14.1µM*

Results for COc1ccc(CN2CCN(C(C)C)C(CCO)C2)cc1Cn1cncn1 (centres undefined) ?
ALDH1A1 inh: 7.2%

Results for CC(C)Cn1c(N)c(C(=O)COC(=O)c2cnc(Cl)c(Cl)c2)c(=O)n(C)c1=O ?
ALDH1A1 inh: 0.447µM*

How did O=C(CSc1ccc([N+](=O)[O-])cc1)Nc1cccc(S(=O)(=O)Nc2ccccc2F)c1 do in these assays?
ALDH1A1 inh: 5.01µM*

What do the screens show for `O=C(CSc1nnc(-c2ccco2)c(-c2ccco2)n1)Nc1ccccc1`?
HPGD block: 25.1µM*; ALDH1A1 inh: 2µM*; PNC inhibitor: 19.8

Results for O=c1c2ccccc2nc2n1CC/C2=C/N1CCN(c2cccc(C(F)(F)F)c2)CC1 ?
ALDH1A1 inh: 3.98µM*; PNC inhibitor: 8.7

How did O=C(C1CCN(S(=O)(=O)c2cccc3cccnc23)CC1)N1CCCC1 do in these assays?
HPGD block: -11.4%; ALDH1A1 inh: 6.1%; PNC inhibitor: 39.4

How did COC(=O)c1cc(NS(=O)(=O)c2ccc(N3CCCCC3)c([N+](=O)[O-])c2)cc(C(=O)OC)c1 do in these assays?
HPGD block: -11.7%; ALDH1A1 inh: inconclusive; PNC inhibitor: 1.1

How did C#CCCCO/N=C1/C[C@@H](O)[C@@H](O)[C@@H]2[C@H]3C(=O)N(c4ccc(F)cc4F)C(=O)[C@@H]3CC[C@H]12 do in these assays?
ALDH1A1 inh: 8.8%[13.5 µM]

How did C=CCn1c(SCCN2CCCCC2)nc2c1c(=O)[nH]c(=O)n2C do in these assays?
HPGD block: -9.5%; ALDH1A1 inh: -10.7%; PNC inhibitor: 27.0

What do the screens show for `O=C(/C=C/c1ccc(N2CCCCC2)c([N+](=O)[O-])c1)c1ccc(O)cc1`?
ALDH1A1 inh: 25.1µM*

Results for CCCS(=O)(=O)N1CCC(C(=O)NC2CCC(C)CC2)CC1 (centres undefined) ?
ALDH1A1 inh: 12.6µM*; PNC inhibitor: -4.7

How did COc1ccc2cc(CN(CC3CCCO3)S(=O)(=O)c3ccc(C(C)=O)cc3)c(=O)[nH]c2c1 (centres undefined) do in these assays?
HPGD block: -11.6%; ALDH1A1 inh: inconclusive; PNC inhibitor: 29.5

Results for CC(=O)Nc1ccc(SCC(=O)Nc2ccc(Cl)cn2)cc1 ?
ALDH1A1 inh: -2.9%

What do the screens show for `NS(=O)(=O)c1ccc(N=Nc2ccc(O)c(C(=O)O)c2)cc1`?
HPGD block: -17.3%; ALDH1A1 inh: inconclusive

Results for COc1cc(OC)c(OC)cc1CNC1CCCCCC1 ?
HPGD block: -8.7%; ALDH1A1 inh: -13.8%; PNC inhibitor: -2.8

What do the screens show for `O=C(c1ccc([N+](=O)[O-])cc1)N1CCc2ccccc2C1`?
HPGD block: 28.2µM*; ALDH1A1 inh: 5.0%; PNC inhibitor: 8.2

How did COc1ccc(-n2nccc2-c2nn(-c3cccc(OC)c3)c(=O)n(C)c2=O)cc1 do in these assays?
HPGD block: -19.8%; ALDH1A1 inh: -5.3%; PNC inhibitor: 3.5

How did CC(=O)OCC(=O)Nc1ccccc1C do in these assays?
ALDH1A1 inh: -0.3%

What do the screens show for `CC1CCN(CCCCOc2ccccc2[N+](=O)[O-])CC1`?
HPGD block: -4.8%; ALDH1A1 inh: -3.9%; PNC inhibitor: 5.4

How did COc1ccc(NS(=O)(=O)c2ccc(NS(=O)(=O)c3ccc(C)cc3)cc2)nn1 do in these assays?
HPGD block: -12.2%; ALDH1A1 inh: 12.6µM*; PNC inhibitor: 18.9

Results for Cc1cc(SCNC(=O)c2ccccc2)ncn1 ?
HPGD block: -9.3%; ALDH1A1 inh: inconclusive; PNC inhibitor: inconclusive

What do the screens show for `Cc1cc(O)c(C(C)(C)C)cc1Sc1cc(C(C)(C)C)c(O)cc1C`?
HPGD block: -28.4%; ALDH1A1 inh: inconclusive

What do the screens show for `Nc1ncnc2c1ncn2[C@@H]1O[C@H](C(=O)NC2CC2)[C@H](O)[C@H]1O`?
HPGD block: -17.6%; ALDH1A1 inh: 3.1%

What do the screens show for `Cc1cccc(NC(=S)N(CCCN2CCOCC2)C(C)c2cc3ccccc3o2)c1C` (centres undefined)?
ALDH1A1 inh: -1.2%

What do the screens show for `CNC1C(O)[C@@H]2OC(O[C@@H]3C(O)C(O)C(N)C[C@H]3N)C(N)C[C@H]2O[C@H]1O[C@@H]1OC(CO)C(N)C(O)C1O` (some centres undefined)?
HPGD block: -2.4%; ALDH1A1 inh: 0.4%

How did Cc1nc2c(N=Nc3ccccc3F)c(N)nn2c(N)c1C#N do in these assays?
ALDH1A1 inh: 0.1%
